Screening results deposited in PubChem by National Center for Advancing Translational Sciences (NCATS).
BAZ2B inh = inhibitors of human BAZ2B bromodomain. Potency, µM (series often up to 114 µM), inactives show top-dose activity change, negative = inhibition, hits mostly inhibitors. AlphaScreen BAZ2B-H3K14Ac peptide displacement. hit rate 4.4% among 360,000. Q9UIF8; further: potency means the concentration at half of the fitted maximal effect; on the % scale 0 is the no-effect control and ±100 the full control effect; nearly all actives have a fitted effect of over 60% in size
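Complex of BAZ2B and biotin-H3K14Ac (50 nM apiece) forms over 30 min at RT, then faces library compounds up to 110 uM for another 30 min; AlphaScreen beads added, 20 min dark incubation, luminescence read.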
CtBP-E1A blk = CtBP/E1A binding inhibition | activity change, % (test concentration not listed) | hit rate 0.49% among 340,000 | AlphaScreen GST-E1A/His-CtBP binding, 1536-well; hits give low values | AID 651724; in the data active means activity change below about -65%; inconclusive means mostly about -30% to -63%; further: on the % scale 0 is the no-effect control and ±100 the full control effect
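AlphaScreen with 125 nM GST-E1A and 125 nM His-CtBP (5X stocks) in Tris pH 8.0, 300 mM NaCl, BSA, Tween 20, TCEP. Compounds preincubated 2 h at 37 deg C, then glutathione donor/nickel acceptor beads added for 1 h at 37 deg C in dark.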
JMJD2A Tudor inh = inhibitors of human JMJD2A Tudor domain. O75164. AlphaScreen JMJD2A-Tudor / H3K4me3 peptide binding. Potency, µM (titrated, usually from 114 µM), inactives show at the top dose activity change, negative = inhibition, actives largely listed as inhibitors. hit rate 4.4% among 390,000; further: potency means the concentration at half of the fitted maximal effect; on the % scale 0 is the no-effect control and ±100 the full control effect; nearly all actives have a fitted effect of over 50% in size
Six1-Eya2 inh = Six1/Eya2 interaction inhibition | Q15475+O00167 | AlphaScreen GST-Six1/His-Eya2 binding, biochemical; hits give low values | activity change, % (test concentration not listed) | hit rate 0.56% among 360,000 | AID 651725; in the data active means activity change below about -65%; inconclusive means mostly about -30% to -63%; further: on the % scale 0 is the no-effect control and ±100 the full control effect
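Homogeneous AlphaScreen proximity assay pairing GST-Six1 with His-tagged Eya2 (added as 5X mix: 250 nM and 500 nM) in 50 mM Tris pH 8.0, 300 mM NaCl, 1 mM TCEP. Glutathione donor and nickel acceptor beads; 1 h, 37 °C, dark.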
HP1b chromo inh = inhibitors of HP1-beta chromodomain binding to methylated histone tails. hit rate 0.56% among 390,000. AlphaScreen HP1-beta / biotin-H3K9me3 peptide binding. P83916. Potency, µM (top dose mostly 114 µM), for inactives: at the highest dose activity change, negative = inhibition, actives largely listed as inhibitors. AID 540317; further: potency means the concentration at half of the fitted maximal effect; nearly all actives have a fitted effect of over 70% in size
Target sequence (P83916 whole entry, looked up): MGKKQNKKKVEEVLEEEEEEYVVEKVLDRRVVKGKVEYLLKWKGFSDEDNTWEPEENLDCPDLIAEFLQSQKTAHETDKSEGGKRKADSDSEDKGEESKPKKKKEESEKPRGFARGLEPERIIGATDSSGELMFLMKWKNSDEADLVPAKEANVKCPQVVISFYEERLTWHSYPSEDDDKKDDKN
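AlphaScreen: HP1-beta (50 nM) preformed 30 min with biotin-H3(1-18)K9me3 peptide (50 nM) in PBS pH 7.4, 0.01% Tween-20. Compound added for 30 min at RT, then streptavidin donor/nickel chelate acceptor beads (10 ug/mL) for 30 min.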
G9a block = G9a (human) methyltransferase inhibition; G9a H3K9 monomethylation, AlphaScreen, 2 h; hit rate 8.8% among 350,000; Potency, µM (doses to about 102 µM), for the others: at the highest dose activity, negative = inhibition, most hits filed as inhibitors; further: potency means the concentration at half of the fitted maximal effect; on the % scale 0 is the no-effect control and ±100 the full control effect; nearly all actives have a fitted effect of over 75% in size
Target sequence (Q96KQ7 913-1193 limits assumed): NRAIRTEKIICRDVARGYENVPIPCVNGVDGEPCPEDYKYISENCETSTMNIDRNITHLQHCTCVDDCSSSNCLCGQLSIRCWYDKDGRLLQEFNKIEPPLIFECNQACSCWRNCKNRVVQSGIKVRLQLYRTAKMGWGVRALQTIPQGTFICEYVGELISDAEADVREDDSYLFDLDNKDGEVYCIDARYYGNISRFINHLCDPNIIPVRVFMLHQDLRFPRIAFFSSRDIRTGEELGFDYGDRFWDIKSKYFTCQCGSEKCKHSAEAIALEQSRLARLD
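AlphaScreen detection with an anti-monomethyl H3K9 antibody quantified product after a 2 h room-temperature reaction containing 500 nM biotinylated H3K9 peptide, 20 µM SAM and 20 nM enzyme, which had been preincubated 15 min with compound.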
Starred values were filed as active, the others as inactive; ! = repeats disagree; [ ] = dose if it differs, or a comment. Rows were chosen to be rich in hits. Some 10% of all compounds tested hit in one or more screens of this group. Unless noted, the call rests on the fitted dose curve; in most records, active means well fitted inhibition curve with a large enough effect; inconclusive means small, poorly fitted or top-dose-only effect; inactive means no such curve, though single readings can be large or run the other way.

`COc1ccc(N2CCN(C(=O)c3ccc(CS(=O)Cc4ccc(Cl)cc4)o3)CC2)cc1` (configuration not stated) gave BAZ2B inh inconclusive, CtBP-E1A blk -4, JMJD2A Tudor inh inconclusive, Six1-Eya2 inh -5, HP1b chromo inh -6% and G9a block 50µM*.
For CC1=C(C(=O)NCc2ccccc2Cl)C2(CCCCCC2)OC1=O the results were BAZ2B inh 8%, JMJD2A Tudor inh 3%, HP1b chromo inh 8% and G9a block 5%[59 µM].
`COc1ccc(NC(=O)N2CCC(c3nc4ccccc4[nH]3)CC2)cc1` gave BAZ2B inh 3%, CtBP-E1A blk 9, JMJD2A Tudor inh 1%, Six1-Eya2 inh 6, HP1b chromo inh 46% and G9a block 40µM*.
COc1ccc(/C=C/C(=O)Nc2cc(S(=O)(=O)N3CCOCC3)ccc2N2CCCC2)cc1OC was read as BAZ2B inh inconclusive, CtBP-E1A blk 25, JMJD2A Tudor inh -28%, Six1-Eya2 inh -13, HP1b chromo inh -9% and G9a block -28%.
Screening CCC(C)NCCOCCOc1ccc(C)cc1OC (configuration not stated) returned BAZ2B inh inconclusive, CtBP-E1A blk 3, JMJD2A Tudor inh 20µM*, Six1-Eya2 inh 1, HP1b chromo inh inconclusive and G9a block 11µM*.
CCN(CC)S(=O)(=O)c1cccc(NC(=O)C2CC(=O)N(c3ccc4c(c3)OCCO4)C2)c1 (configuration not stated) was read as BAZ2B inh -3%, CtBP-E1A blk -4, JMJD2A Tudor inh -21%, Six1-Eya2 inh -2, HP1b chromo inh -13% and G9a block 50µM*.
CCc1cccc(C)c1NC(=O)Cn1c(=O)cc(C(F)(F)F)c2c(C)nn(C)c21 was read as BAZ2B inh -17%, JMJD2A Tudor inh -8%, HP1b chromo inh 1% and G9a block 5%[59 µM].
`CC(=O)N1c2nc(C(C)C)nn2C2(CCCCC2)[C@@H]2CCCC[C@@H]21` gave BAZ2B inh -29%, JMJD2A Tudor inh 0%, HP1b chromo inh 37% and G9a block -8%[59 µM].
`Cc1ccccc1CSc1nnc(-c2ccccn2)n1C` gave BAZ2B inh 79µM*, CtBP-E1A blk 0, JMJD2A Tudor inh -5%, Six1-Eya2 inh 4, HP1b chromo inh 32% and G9a block -4%.
Screening CCCn1c(=S)[nH]c2ccccc2c1=O returned BAZ2B inh -17%, CtBP-E1A blk -22, JMJD2A Tudor inh -5%, Six1-Eya2 inh 8, HP1b chromo inh 11% and G9a block -44%.
`O=C(CSC1=NS(=O)(=O)c2ccccc21)Nc1ccccc1` gave BAZ2B inh inconclusive, CtBP-E1A blk 0, JMJD2A Tudor inh -15%, Six1-Eya2 inh 1, HP1b chromo inh 31% and G9a block 7.9µM*.
Screening NC(=O)CC(NC(=O)c1ccc(Br)cc1)c1ccc(N2CCN(c3ccccc3)CC2)c([N+](=O)[O-])c1 (configuration not stated) returned BAZ2B inh inconclusive, CtBP-E1A blk -6, JMJD2A Tudor inh -29%, Six1-Eya2 inh -2, HP1b chromo inh 22% and G9a block -18%.
COc1cc(C(=S)N2CCOCC2)ccc1OC(=O)/C=C/c1ccco1 was read as CtBP-E1A blk -16, JMJD2A Tudor inh -26%, Six1-Eya2 inh -10, HP1b chromo inh 21% and G9a block inconclusive.
CCN(C(=O)Cn1c(C(=O)OC)cc2oc3ccccc3c21)c1cccc(C)c1 was read as BAZ2B inh -14%, JMJD2A Tudor inh -25%, HP1b chromo inh 27% and G9a block inconclusive.
`NC(c1ccccc1)c1csc(Nc2ccccn2)n1` (configuration not stated) gave CtBP-E1A blk -90* and Six1-Eya2 inh -89*.
`COC(=O)[C@@H]1CC[C@H](C)[C@@H](c2ccc(C)cc2)N1C(=O)c1ccc(/C=N/O[C@@H](C)CN2CCCCc3nc(C)c(C)cc32)cc1` gave BAZ2B inh 19% and G9a block 32µM*.
COc1cccc(OCCn2cccc2/C=C2/C(=N)N3OC(C)=CC3=NC2=O)c1 was read as BAZ2B inh inconclusive, CtBP-E1A blk 4, JMJD2A Tudor inh -10%, Six1-Eya2 inh 6, HP1b chromo inh -2% and G9a block 18µM*.
`Cc1nnc(NC(=O)COc2ccccc2)s1` gave BAZ2B inh -6%, CtBP-E1A blk 6, JMJD2A Tudor inh -26%, Six1-Eya2 inh 2, HP1b chromo inh 9% and G9a block inconclusive.
Screening O=C(CCc1ccco1)CCc1ccco1 returned CtBP-E1A blk 0, JMJD2A Tudor inh 56µM*, Six1-Eya2 inh -11 and HP1b chromo inh inconclusive.
Screening COc1c(Cl)cc(Cl)cc1CNCCNCC(C)O (configuration not stated) returned BAZ2B inh -30%[57.1 µM], CtBP-E1A blk 3, JMJD2A Tudor inh inconclusive, Six1-Eya2 inh 1, HP1b chromo inh 38% and G9a block 35µM*.
Screening COc1cc2cnc(-c3ccccc3)c(-c3cccc(C(F)(F)F)c3)c2cc1OC returned BAZ2B inh 56µM*, CtBP-E1A blk -2, JMJD2A Tudor inh -34%, Six1-Eya2 inh -8, HP1b chromo inh 19% and G9a block 5%[0.501 µM].
CC(=O)Nc1ccc(NC(=O)c2ccccc2Nc2ccccc2)cc1 was read as BAZ2B inh -14%, CtBP-E1A blk 0, JMJD2A Tudor inh -11%, Six1-Eya2 inh 1, HP1b chromo inh 9% and G9a block 50µM*.
O=C(Nc1cccc(S(=O)(=O)N2CCOCC2)c1)c1c2c(nc3ccccc13)CCC2 was read as BAZ2B inh inconclusive, CtBP-E1A blk 2, JMJD2A Tudor inh -28%, Six1-Eya2 inh -1, HP1b chromo inh -3% and G9a block 22µM*.
Screening Cc1ccccc1OCCn1cnc2c(N)ncnc21 returned BAZ2B inh -8%, CtBP-E1A blk -8, JMJD2A Tudor inh -11%, Six1-Eya2 inh 7, HP1b chromo inh 35% and G9a block -20%[59 µM].
For Cc1cc(C)n(C(C)CC(=O)NCc2ccc(Cl)cc2)n1 (configuration not stated) the results were BAZ2B inh -4%, JMJD2A Tudor inh -21%, HP1b chromo inh -11% and G9a block 11%[59 µM].
Screening S=C(NC1CCCCC1)N1CCn2cccc2C1c1cccnc1 (configuration not stated) returned BAZ2B inh inconclusive, CtBP-E1A blk -12, JMJD2A Tudor inh -36%, Six1-Eya2 inh 0, HP1b chromo inh -27% and G9a block 71µM*.
For O=C(N/N=C/c1ccccc1O)c1cccc2ccccc12 the results were BAZ2B inh 6%, JMJD2A Tudor inh -10%, Six1-Eya2 inh -5 and HP1b chromo inh 37%.
Screening CCOC(=O)c1c(O)c(O)c(C(=O)OCC)n1-c1ccccc1 returned BAZ2B inh -29%, CtBP-E1A blk 0, JMJD2A Tudor inh 35µM*, Six1-Eya2 inh 11, HP1b chromo inh -17% and G9a block 8.9µM*.
